Parameters in all cases: species or system human, MV4-11 + K-562 + COLO205 + SK-N-BE2 + OVCAR-8
The test system of one assay is GAK. The settings on record: read-out: apparent Kd; compound concentrations:100 nM and 1000 nM (sheet 'Samples'); n = 1.
For the next assay, the system named is MAP2K5. The settings on record: read-out: apparent Kd; compound concentrations:100 nM and 1000 nM (sheet 'Samples'); n = 1.
For another assay, the system named is SIK2. The settings on record: read-out: apparent Kd; compound concentrations:100 nM and 1000 nM (sheet 'Samples'); n = 1.
The test system of the next assay is SIK3. The settings on record: read-out: apparent Kd; compound concentrations:100 nM and 1000 nM (sheet 'Samples'); n = 1.
For another assay, the system named is ZAK. The settings on record: read-out: apparent Kd; compound concentrations:100 nM and 1000 nM (sheet 'Samples'); n = 1.
A further assay concerns GARS. The settings on record: read-out: apparent Kd; compound concentrations: 100 nM and 1000 nM (sheet 'Samples'), CATDS: 0.112943260502492; n = 1.
A further assay deals with MAP3K6. The settings on record: read-out: apparent Kd; compound concentrations: 100 nM and 1000 nM (sheet 'Samples'), CATDS: 0.103040219928506; n = 1.
Another assay relates to MTOR. The note with it: read-out: apparent Kd; compound concentrations: 100 nM and 1000 nM (sheet 'Samples'), CATDS: 0.20477857042049299; n = 1.
Another assay deals with PIK3C2A. The settings on record: read-out: apparent Kd; compound concentrations: 100 nM and 1000 nM (sheet 'Samples'), CATDS: 0.109461657335159; n = 1.
The subject of a further assay is PIK3CA. The note with it: read-out: apparent Kd; compound concentrations: 100 nM and 1000 nM (sheet 'Samples'), CATDS: 0.41958784794042803; n = 1.
The next assay deals with PRKDC. The settings on record: read-out: apparent Kd; compound concentrations: 100 nM and 1000 nM (sheet 'Samples'), CATDS: 0.14221616768717599; n = 1.
A further assay has as its system RAB14. The note with it: read-out: apparent Kd; compound concentrations: 100 nM and 1000 nM (sheet 'Samples'), CATDS: 0.14270902117051201; n = 1.
A further assay relates to GRK6. The note with it: read-out: apparent Kd, n = 1.
A further assay deals with HSP90B1. The settings on record: read-out: apparent Kd, compound concentrations: 100 nM and 1000 nM (sheet 'Samples'), n = 1.
The next assay deals with MAP2K1. The note with it: read-out: apparent Kd; compound concentrations: 100 nM and 1000 nM (sheet 'Samples'), CATDS: 0.11714915098763; n = 1.
A further assay relates to MAPK10. The settings on record: read-out: apparent Kd, n = 1.
In another assay the test system is MAPK8. The settings on record: read-out: apparent Kd; compound concentrations: 100 nM and 1000 nM (sheet 'Samples'), CATDS: 0.17853758786403801; n = 1.
The subject of a further assay is MAPK9. The settings on record: read-out: apparent Kd, n = 1.
The next assay deals with JAK2. The note with it: read-out: apparent Kd; compound concentrations:100 nM and 1000 nM (sheet 'Samples'); n = 1.
A further assay relates to NLK. The settings on record: read-out: apparent Kd; compound concentrations:100 nM and 1000 nM (sheet 'Samples'); n = 1.
The test system of another assay is GSK3A. The note with it: read-out: apparent Kd, n = 1.
In the next assay the test system is GSK3B. The settings on record: read-out: apparent Kd, compound concentrations: 100 nM and 1000 nM (sheet 'Samples'), n = 1.
The next assay relates to MAP2K2. The note with it: read-out: apparent Kd; compound concentrations:100 nM and 1000 nM (sheet 'Samples'); n = 1.
In another assay the test system is RIOK2. The note with it: read-out: apparent Kd; compound concentrations:100 nM and 1000 nM (sheet 'Samples'); n = 1.
Another assay has as its system TGFBR2. The settings on record: read-out: apparent Kd; compound concentrations:100 nM and 1000 nM (sheet 'Samples'); n = 1.
Another assay relates to MAP3K11. The settings on record: read-out: apparent Kd; compound concentrations:100 nM and 1000 nM (sheet 'Samples'); n = 1.
The subject of a further assay is PRKCA. The settings on record: read-out: apparent Kd; compound concentrations:100 nM and 1000 nM (sheet 'Samples'); n = 1.
For a further assay, the system named is PRKCB. The settings on record: read-out: apparent Kd; compound concentrations:100 nM and 1000 nM (sheet 'Samples'); n = 1.
In the next assay the test system is RET. The settings on record: read-out: apparent Kd; compound concentrations:100 nM and 1000 nM (sheet 'Samples'); n = 1.
The next assay deals with STRADA. The note with it: read-out: apparent Kd; compound concentrations:100 nM and 1000 nM (sheet 'Samples'); n = 1.
The test system of a further assay is MAP3K1. The note with it: read-out: apparent Kd; compound concentrations:100 nM and 1000 nM (sheet 'Samples'); n = 1.
A further assay concerns MAP4K5. The note with it: read-out: apparent Kd; compound concentrations:100 nM and 1000 nM (sheet 'Samples'); n = 1.
In another assay the test system is NUAK1. The note with it: read-out: apparent Kd; compound concentrations:100 nM and 1000 nM (sheet 'Samples'); n = 1.
The subject of the next assay is NUAK2. The note with it: read-out: apparent Kd; compound concentrations:100 nM and 1000 nM (sheet 'Samples'); n = 1.
In a further assay the test system is SLK. The settings on record: read-out: apparent Kd; compound concentrations:100 nM and 1000 nM (sheet 'Samples'); n = 1.
Another assay deals with STK10. The note with it: read-out: apparent Kd; compound concentrations:100 nM and 1000 nM (sheet 'Samples'); n = 1.
In another assay the test system is MYLK3. The settings on record: read-out: apparent Kd; compound concentrations:100 nM and 1000 nM (sheet 'Samples'); n = 1.
A further assay has as its system TNIK. The settings on record: read-out: apparent Kd; compound concentrations:100 nM and 1000 nM (sheet 'Samples'); n = 1.
A further assay deals with ILK. The note with it: read-out: apparent Kd; compound concentrations: 100 nM and 1000 nM (sheet 'Samples'), CATDS: 0.49132594031882498; n = 1.
A further assay relates to IARS. The note with it: read-out: apparent Kd; compound concentrations:100 nM and 1000 nM (sheet 'Samples'); n = 1.
The test system of another assay is PIK3C3. The settings on record: read-out: apparent Kd; compound concentrations: 100 nM and 1000 nM (sheet 'Samples'), CATDS: 0.26990158235455203; n = 1.
A further assay has as its system PIK3CB. The note with it: read-out: apparent Kd; compound concentrations: 100 nM and 1000 nM (sheet 'Samples'), CATDS: 0.57413084763850397; n = 1.
For the next assay, the system named is ICK. The note with it: read-out: apparent Kd; compound concentrations: 100 nM and 1000 nM (sheet 'Samples'), CATDS: 0.23248137577465; n = 1.
The mark [1] stands for this setting: compound concentrations:100 nM and 1000 nM (sheet 'Samples').

Molecules are shown by their SMILES. Like-named read-outs stand apart in the source and are kept apart here.

With `CNS(=O)(=O)c1ccc(N(C)C)c(Nc2ncnc3cc(OC)c(OC)cc23)c1` [GSK114], the potency estimated from few doses with GAK is 0.0281 µM; with MAP2K5, 0.0127 µM; in the assay on SIK2, 0.639 µM; in the assay on SIK3 it was 1.35 µM; in the assay on ZAK, 0.646 µM.

`Nc1ncnc2c1ncn2-c1cccc2ccccc12` [SKF-97184]: the potency estimated from few doses in the assay with GARS was 1.67 µM; in the assay on MAP3K6 it was 2.27 µM; in the assay with MTOR, 0.419 µM; in the assay with PIK3C2A, 1.84 µM; with PIK3CA, 0.132 µM; in the assay with PRKDC, 0.896 µM. Besides, in the assay with RAB14, the potency estimated from few doses was 0.889 µM.

Take `CCC(=O)c1c(-c2ccccc2)c2cc(Cl)ccc2c(=O)n1Cc1cc(S(C)(=O)=O)n(CC(N)=O)n1` [TPKI-105]: the potency estimated from few doses with GRK6 (compound concentrations: 100 nM and 1000 nM (sheet 'Samples'), CATDS: 0.114980307902388) is 2.18 µM; with HSP90B1 (CATDS: 0.138909392239214), 1.09 µM; in the assay with MAP2K1, 2.01 µM; with MAPK10 (compound concentrations: 100 nM and 1000 nM (sheet 'Samples'), CATDS: 0.46372584389591998), 0.0901 µM; in the assay on MAPK8, 0.543 µM; with MAPK9 (compound concentrations: 100 nM and 1000 nM (sheet 'Samples'), CATDS: 0.26244745216645099) it was 0.235 µM.

Consider `c1ccc(-c2cnc3nccnn23)cc1` [AH20685XX], for which, in the assay on GRK6 (compound concentrations: 100 nM and 1000 nM (sheet 'Samples'), CATDS: 1), the potency estimated from few doses is 2.06 µM.

For the compound `Cn1c(=O)c(Oc2ccc(F)cc2F)cc2cnc(NC3CCOCC3)nc21` [RO3304806-000], the potency estimated from few doses in the assay on GRK6 (setting [1]) is 1.35 µM; with JAK2, 0.603 µM; in the assay on MAPK10 (setting [1]) it was 1 µM; in the assay on MAPK9 (setting [1]), 1.78 µM; in the assay on NLK, 1.62 µM.

As for `COc1ccc(C2=C(Nc3cccc(C(=O)O)c3)C(=O)NC2=O)cc1` [SB-390765], in the assay with GSK3A (setting [1]), the potency estimated from few doses was 0.0828 µM.

Consider `CC(C)c1ccc(Nc2nccc(-c3cnn4ncccc34)n2)cc1` [GW805758X], for which the potency estimated from few doses in the assay with GSK3A (setting [1]) was 0.888 µM; with GSK3B (CATDS: 0.16764618066406201), 1.46 µM; in the assay on MAP2K2, 2.02 µM; in the assay with RIOK2, 1.7 µM; in the assay on TGFBR2, 2 µM.

On to `CN(C)C/C=C/C(=O)Nc1ccc(C(=O)Nc2cccc(Nc3ncc(Cl)c(-c4c[nH]c5ccccc45)n3)c2)cc1` [THZ1], for which the potency estimated from few doses in the assay on MAP3K11 was 0.743 µM; with PRKCA it was 0.191 µM; in the assay on PRKCB it was 0.727 µM; in the assay with RET, 0.921 µM; in the assay on STRADA, 2.37 µM.

For the compound `C[C@@H](Oc1cc(-n2cnc3cc(-c4cnn(C)c4)ccc32)sc1C(N)=O)c1ccccc1Cl` [GSK580432A], the potency estimated from few doses with MAP3K1 is 0.129 µM; in the assay on MAP4K5, 1.04 µM; in the assay with NUAK1, 0.598 µM; with NUAK2, 0.525 µM; with SLK it was 0.615 µM; in the assay on STK10, 0.16 µM.

In the case of `C/C(Nc1ccc(S(N)(=O)=O)cc1)=C1/C(=O)Nc2ccccc21` [GW335962X], the potency estimated from few doses was 0.629 µM in the assay on MYLK3 and 2.26 µM with TNIK.

With `O=C(Nc1n[nH]c2nc(-c3cccs3)c(Br)cc12)C1CC1` [SB-735297], the potency estimated from few doses in the assay with GSK3A (setting [1]) is 1.29 µM.

In the case of `Cn1cc(C2=C(c3cn(C)c4cc(Cl)ccc34)C(=O)NC2=O)c2ccccc21` [RO0317597-000], the potency estimated from few doses in the assay on ILK is 1.59 µM; in the assay on MAPK10 (compound concentrations: 100 nM and 1000 nM (sheet 'Samples'), CATDS: 0.50898583433438105) it was 1.48 µM.

Turning to `CN1CCN(Cc2ccc(-c3cc4ncnc(Nc5ccc(OCc6cccc(F)c6)c(Cl)c5)c4s3)o2)CC1` [GW784684X], in the assay with IARS, the potency estimated from few doses was 1.61 µM.

In the case of `Cn1cc(C2=C(c3cccc(OC[C@H](O)CO)c3)C(=O)NC2=O)c2ccccc21` [RO3206173-000], the potency estimated from few doses was 0.00606 µM in the assay with GSK3A (compound concentrations: 100 nM and 1000 nM (sheet 'Samples'), CATDS: 0.54568324377959498); 0.00849 µM in the assay on GSK3B (CATDS: 0.46137484559858299).

On to `O=c1cc(N2CCOCC2)nc2n(Cc3cccc(Cl)c3Cl)c3ccccc3n12` [GSK2299009A], for which the potency estimated from few doses in the assay on HSP90B1 (CATDS: 0.28143783483282298) is 1.04 µM; with PIK3C3 it was 1.17 µM; in the assay on PIK3CB, 0.251 µM.

As for `COc1cccc2c1c(C1=C(c3cn(C)c4ccccc34)C(=O)NC1=O)cn2C` [RO0317494-000], the potency estimated from few doses in the assay on GSK3A (compound concentrations: 100 nM and 1000 nM (sheet 'Samples'), CATDS: 0.489076637072761) was 0.149 µM; with GSK3B (CATDS: 0.37680240996491099), 0.241 µM; in the assay on ICK, 0.912 µM.

These data come from publication PMC11062922 (Nature Chemical Biology, 2023).
